The results in this text go back to article PMC7862700, “An all-to-all approach to the identification of sequence-specific readers for epigenetic DNA modifications on cytosine”.

Common to all, as to assay: DAPPL (digital affinity profiling via proximity ligation, sequencing); 10 mM Tris-HCl pH 7.5, 50 mM NaCl, 1 mM DTT, 4% glycerol, room temperature, 30 min; GST-TFs on glutathione beads, 16-mer random dsDNA library, 0.1% formaldehyde crosslink after washing; high values mean tight binding
The target in one assay is T1, FLI1 (Homo sapiens, UniProt Q01543 1-452).
T1 sequence: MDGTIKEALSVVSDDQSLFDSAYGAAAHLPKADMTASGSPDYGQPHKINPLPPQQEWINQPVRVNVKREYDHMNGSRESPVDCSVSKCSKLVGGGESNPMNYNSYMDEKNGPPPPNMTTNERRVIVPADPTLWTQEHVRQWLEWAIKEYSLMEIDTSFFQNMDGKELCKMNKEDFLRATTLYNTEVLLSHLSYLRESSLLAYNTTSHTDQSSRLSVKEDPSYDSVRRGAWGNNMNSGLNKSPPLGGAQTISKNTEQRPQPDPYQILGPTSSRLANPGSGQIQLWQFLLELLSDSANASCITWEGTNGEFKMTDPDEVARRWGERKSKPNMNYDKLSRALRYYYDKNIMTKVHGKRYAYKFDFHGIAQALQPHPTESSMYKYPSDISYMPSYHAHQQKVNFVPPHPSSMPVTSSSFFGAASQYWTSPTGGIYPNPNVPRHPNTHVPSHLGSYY
The following applies: protein: recombinant; tags: N-terminal GST; dsDNA, one strand shown. In short, it runs like this: (§1)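 Sequencing on an Illumina NextSeq500 followed washing, crosslinking with 0.1% formaldehyde, proximity ligation (BsaI/T4 ligase, 1 h, 37 °C) and PCR amplification of pools that had been incubated for 30 min at room temperature with 200 nmole of a random double-stranded 16-mer DNA library in Tris/NaCl/DTT/glycerol buffer. Each pool held DNA-barcoded human transcription factors, expressed in yeast as GST fusions and captured on glutathione beads, plus a tag-only sample. Binding signal is a hexamer's read frequency for a factor divided by its frequency in the tag-only sample.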

The next assay addresses T2, ELK1 (Homo sapiens, UniProt P19419 1-428).
T2 sequence: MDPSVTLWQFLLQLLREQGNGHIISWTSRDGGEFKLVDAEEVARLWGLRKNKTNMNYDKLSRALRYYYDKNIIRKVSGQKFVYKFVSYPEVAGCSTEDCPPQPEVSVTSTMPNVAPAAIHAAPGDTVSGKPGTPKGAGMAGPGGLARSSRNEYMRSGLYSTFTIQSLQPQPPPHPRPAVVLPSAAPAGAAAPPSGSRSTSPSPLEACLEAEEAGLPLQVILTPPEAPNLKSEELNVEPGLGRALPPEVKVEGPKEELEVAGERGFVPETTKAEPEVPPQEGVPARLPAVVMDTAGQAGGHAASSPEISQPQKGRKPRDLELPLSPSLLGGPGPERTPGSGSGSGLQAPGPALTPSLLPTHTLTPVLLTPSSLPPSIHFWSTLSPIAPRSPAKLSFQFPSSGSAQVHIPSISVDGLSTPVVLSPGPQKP
The following applies: protein: recombinant; tags: N-terminal GST; dsDNA, one strand shown. A digest of the protocol:
as §1

The target in a further assay is T3, GABPA (Homo sapiens, UniProt Q06546 1-454).
T3 sequence: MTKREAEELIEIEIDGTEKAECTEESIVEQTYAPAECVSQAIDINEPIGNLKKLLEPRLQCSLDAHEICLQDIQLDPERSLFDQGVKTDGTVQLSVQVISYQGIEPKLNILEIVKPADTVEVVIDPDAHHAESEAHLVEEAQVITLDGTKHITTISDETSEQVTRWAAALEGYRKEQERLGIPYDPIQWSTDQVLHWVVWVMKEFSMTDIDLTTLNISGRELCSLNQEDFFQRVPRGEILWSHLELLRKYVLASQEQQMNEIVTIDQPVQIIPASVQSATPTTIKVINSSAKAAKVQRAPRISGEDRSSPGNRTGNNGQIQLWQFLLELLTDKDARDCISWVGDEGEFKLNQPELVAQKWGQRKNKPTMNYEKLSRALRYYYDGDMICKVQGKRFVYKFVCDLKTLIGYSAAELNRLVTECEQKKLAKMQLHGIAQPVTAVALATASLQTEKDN
The following applies: protein: recombinant; tags: N-terminal GST; dsDNA, one strand shown. A digest of the protocol:
as §1

The next assay concerns the target T4, ERG (Homo sapiens, UniProt P11308 1-479).
T4 sequence: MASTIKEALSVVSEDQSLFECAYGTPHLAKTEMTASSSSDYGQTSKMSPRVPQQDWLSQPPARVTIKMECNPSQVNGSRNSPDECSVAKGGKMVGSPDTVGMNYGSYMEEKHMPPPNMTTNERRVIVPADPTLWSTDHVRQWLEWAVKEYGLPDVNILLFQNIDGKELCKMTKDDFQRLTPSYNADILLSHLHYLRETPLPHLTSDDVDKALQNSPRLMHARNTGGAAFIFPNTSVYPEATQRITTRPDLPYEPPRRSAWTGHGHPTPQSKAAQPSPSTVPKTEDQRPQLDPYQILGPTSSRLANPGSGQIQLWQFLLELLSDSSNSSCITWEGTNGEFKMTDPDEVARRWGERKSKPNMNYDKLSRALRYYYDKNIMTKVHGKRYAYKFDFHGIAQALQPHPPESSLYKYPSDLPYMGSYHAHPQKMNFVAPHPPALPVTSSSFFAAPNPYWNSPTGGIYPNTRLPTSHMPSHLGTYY
The settings on record: protein: recombinant; tags: N-terminal GST; dsDNA, one strand shown. A digest of the protocol: as §1

Another assay concerns the target ELF1 (Homo sapiens, UniProt P32519 1-619). The settings on record: protein: recombinant; tags: N-terminal GST; dsDNA, one strand shown. A digest of the protocol: as §1
The target of another assay is T5, EHF (Homo sapiens, UniProt Q9NZC4 1-300).
T5 sequence: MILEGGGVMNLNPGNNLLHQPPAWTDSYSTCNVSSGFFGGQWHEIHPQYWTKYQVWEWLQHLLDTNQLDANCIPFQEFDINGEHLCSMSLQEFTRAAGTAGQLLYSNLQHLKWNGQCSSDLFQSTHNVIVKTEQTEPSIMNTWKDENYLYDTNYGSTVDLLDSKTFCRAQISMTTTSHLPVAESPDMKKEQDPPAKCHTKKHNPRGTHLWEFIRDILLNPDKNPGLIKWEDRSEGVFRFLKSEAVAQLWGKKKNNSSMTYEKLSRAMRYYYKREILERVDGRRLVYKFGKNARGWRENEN
The settings on record: protein: recombinant; tags: N-terminal GST; dsDNA, one strand shown. In short, it runs like this: as §1

A further assay deals with SPI1 (Homo sapiens, UniProt P17947 1-270). The following applies: protein: recombinant; tags: N-terminal GST; dsDNA, one strand shown. In short, it runs like this:
as §1

In the next assay the target is SPIB (Homo sapiens, UniProt Q01892 1-262). The settings on record: protein: recombinant; tags: N-terminal GST; dsDNA, one strand shown. A digest of the protocol: as §1
The target of another assay is T6, ELK3 (Homo sapiens, UniProt P41970 1-407).
T6 sequence: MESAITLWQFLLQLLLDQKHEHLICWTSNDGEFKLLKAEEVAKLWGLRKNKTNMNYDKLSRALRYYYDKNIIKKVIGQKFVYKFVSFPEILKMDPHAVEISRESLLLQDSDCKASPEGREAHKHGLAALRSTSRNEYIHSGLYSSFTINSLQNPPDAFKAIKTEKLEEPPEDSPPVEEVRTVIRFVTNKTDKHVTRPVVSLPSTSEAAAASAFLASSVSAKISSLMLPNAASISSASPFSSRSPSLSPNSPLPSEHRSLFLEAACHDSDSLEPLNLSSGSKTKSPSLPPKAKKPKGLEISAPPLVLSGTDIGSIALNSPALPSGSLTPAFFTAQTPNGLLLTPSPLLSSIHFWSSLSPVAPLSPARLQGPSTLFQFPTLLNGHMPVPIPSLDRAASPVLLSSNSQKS
The following applies: protein: recombinant; tags: N-terminal GST; dsDNA, one strand shown. A digest of the protocol:
as §1

For a further assay, the target named is T7, FEV (Homo sapiens, UniProt Q99581 1-238).
T7 sequence: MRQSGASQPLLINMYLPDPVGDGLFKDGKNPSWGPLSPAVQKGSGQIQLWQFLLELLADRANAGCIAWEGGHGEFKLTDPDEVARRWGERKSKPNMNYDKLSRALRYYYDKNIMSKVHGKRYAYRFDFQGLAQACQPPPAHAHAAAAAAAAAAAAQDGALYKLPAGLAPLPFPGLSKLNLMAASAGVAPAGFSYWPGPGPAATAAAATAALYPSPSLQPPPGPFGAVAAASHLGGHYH
The settings on record: protein: recombinant; tags: N-terminal GST; dsDNA, one strand shown. In short, it runs like this: as §1

In the next assay the target is ETV5 (Homo sapiens, UniProt P41161 1-510). The following applies: protein: recombinant; tags: N-terminal GST; dsDNA, one strand shown. A digest of the protocol:
as §1

In another assay the target is HSF1 (Homo sapiens, UniProt Q00613 1-529). The following applies: protein: recombinant; tags: N-terminal GST; chain copies: 3; dsDNA, one strand shown. A digest of the protocol: as §1
The target of a further assay is T8, SPIC (Homo sapiens, UniProt Q8N5J4 1-248).
T8 sequence: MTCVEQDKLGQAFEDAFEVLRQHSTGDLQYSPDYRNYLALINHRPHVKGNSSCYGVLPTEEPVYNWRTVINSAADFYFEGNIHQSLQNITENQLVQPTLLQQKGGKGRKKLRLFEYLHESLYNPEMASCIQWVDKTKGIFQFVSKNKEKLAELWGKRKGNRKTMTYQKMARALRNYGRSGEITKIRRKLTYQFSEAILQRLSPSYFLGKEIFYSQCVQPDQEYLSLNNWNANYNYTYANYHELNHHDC
The settings on record: protein: recombinant; tags: N-terminal GST; dsDNA, one strand shown. In short, it runs like this: as §1

A further assay concerns the target ELF4 (Homo sapiens, UniProt Q99607 1-663). The settings on record: protein: recombinant; tags: N-terminal GST; dsDNA, one strand shown. In short, it runs like this:
as §1

For a further assay, the target named is T9, ELK4 (Homo sapiens, UniProt P28324-2 1-405).
T9 sequence: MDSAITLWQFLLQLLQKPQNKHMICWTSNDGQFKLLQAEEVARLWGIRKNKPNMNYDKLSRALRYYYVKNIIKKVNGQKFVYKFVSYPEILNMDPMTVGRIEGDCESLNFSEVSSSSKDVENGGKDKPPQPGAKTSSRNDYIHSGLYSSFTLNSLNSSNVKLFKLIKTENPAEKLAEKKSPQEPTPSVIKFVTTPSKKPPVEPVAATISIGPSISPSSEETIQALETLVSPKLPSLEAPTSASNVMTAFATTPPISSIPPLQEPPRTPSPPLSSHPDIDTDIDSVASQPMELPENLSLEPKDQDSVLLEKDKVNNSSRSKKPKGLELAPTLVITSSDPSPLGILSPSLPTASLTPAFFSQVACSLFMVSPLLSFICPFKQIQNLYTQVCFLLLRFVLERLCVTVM
The following applies: protein: recombinant; tags: N-terminal GST; dsDNA, one strand shown. A digest of the protocol: as §1

The target in another assay is T10, ETV2 (Homo sapiens, UniProt O00321 1-342).
T10 sequence: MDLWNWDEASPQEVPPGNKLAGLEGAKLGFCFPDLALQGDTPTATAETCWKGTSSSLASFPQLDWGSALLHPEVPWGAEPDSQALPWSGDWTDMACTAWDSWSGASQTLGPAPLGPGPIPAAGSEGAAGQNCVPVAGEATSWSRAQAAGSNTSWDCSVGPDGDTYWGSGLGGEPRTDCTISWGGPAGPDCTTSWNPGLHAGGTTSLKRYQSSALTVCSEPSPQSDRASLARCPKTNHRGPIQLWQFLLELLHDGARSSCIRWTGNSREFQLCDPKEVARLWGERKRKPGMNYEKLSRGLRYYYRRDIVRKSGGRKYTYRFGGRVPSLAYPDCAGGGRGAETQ
The following applies: protein: recombinant; tags: N-terminal GST; dsDNA, one strand shown. A digest of the protocol: as §1

The next assay addresses T11, ELF3 (Homo sapiens, UniProt P78545 1-371).
T11 sequence: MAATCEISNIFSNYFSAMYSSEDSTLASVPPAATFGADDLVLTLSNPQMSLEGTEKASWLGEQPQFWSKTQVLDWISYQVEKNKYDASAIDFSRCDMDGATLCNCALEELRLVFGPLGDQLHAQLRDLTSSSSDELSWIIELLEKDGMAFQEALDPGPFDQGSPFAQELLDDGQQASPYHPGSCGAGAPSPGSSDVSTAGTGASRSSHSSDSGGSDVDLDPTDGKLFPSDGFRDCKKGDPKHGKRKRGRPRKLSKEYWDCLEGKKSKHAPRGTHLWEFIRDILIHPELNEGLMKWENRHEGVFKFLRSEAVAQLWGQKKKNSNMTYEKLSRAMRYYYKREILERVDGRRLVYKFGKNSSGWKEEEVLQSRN
The settings on record: protein: recombinant; tags: N-terminal GST; dsDNA, one strand shown. A digest of the protocol: as §1

For another assay, the target named is ETV1 (Homo sapiens, UniProt P50549 1-477). The settings on record: protein: recombinant; tags: N-terminal GST; dsDNA, one strand shown. In short, it runs like this:
as §1

Sequence of ELF4 (Q99607 whole entry): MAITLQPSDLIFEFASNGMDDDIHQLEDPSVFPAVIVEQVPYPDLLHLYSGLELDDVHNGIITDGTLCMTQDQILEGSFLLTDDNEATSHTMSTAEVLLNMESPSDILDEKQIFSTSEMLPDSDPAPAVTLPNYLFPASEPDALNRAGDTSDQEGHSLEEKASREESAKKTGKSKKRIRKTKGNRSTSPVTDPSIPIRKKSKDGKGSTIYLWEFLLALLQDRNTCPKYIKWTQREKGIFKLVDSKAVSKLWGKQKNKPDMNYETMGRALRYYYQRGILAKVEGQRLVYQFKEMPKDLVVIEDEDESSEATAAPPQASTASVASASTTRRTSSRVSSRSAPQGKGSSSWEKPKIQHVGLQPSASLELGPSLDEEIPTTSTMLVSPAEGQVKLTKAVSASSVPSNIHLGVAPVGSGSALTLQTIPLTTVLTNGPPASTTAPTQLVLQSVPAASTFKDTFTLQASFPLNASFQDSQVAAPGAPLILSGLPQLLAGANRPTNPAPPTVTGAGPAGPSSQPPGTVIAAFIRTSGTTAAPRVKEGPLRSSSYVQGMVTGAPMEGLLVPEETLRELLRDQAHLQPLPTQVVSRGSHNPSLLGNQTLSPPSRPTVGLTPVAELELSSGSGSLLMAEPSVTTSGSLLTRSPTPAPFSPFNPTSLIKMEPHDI
Sequence of ELF1 (P32519 whole entry): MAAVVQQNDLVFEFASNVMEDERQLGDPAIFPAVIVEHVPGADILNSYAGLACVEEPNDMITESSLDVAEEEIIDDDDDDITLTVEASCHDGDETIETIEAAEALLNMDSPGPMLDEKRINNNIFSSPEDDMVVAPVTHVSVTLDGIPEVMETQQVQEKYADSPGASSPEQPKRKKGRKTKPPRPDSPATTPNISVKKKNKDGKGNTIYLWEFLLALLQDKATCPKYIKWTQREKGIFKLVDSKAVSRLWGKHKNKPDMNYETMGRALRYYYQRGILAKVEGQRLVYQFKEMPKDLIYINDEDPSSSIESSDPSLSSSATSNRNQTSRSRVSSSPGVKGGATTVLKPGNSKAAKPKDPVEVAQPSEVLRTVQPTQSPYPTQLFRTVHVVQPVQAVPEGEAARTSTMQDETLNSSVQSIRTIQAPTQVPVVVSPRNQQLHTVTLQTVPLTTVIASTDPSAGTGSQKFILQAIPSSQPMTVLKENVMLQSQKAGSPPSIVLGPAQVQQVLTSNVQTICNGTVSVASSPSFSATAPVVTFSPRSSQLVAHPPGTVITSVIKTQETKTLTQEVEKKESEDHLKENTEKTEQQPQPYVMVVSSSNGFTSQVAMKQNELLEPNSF
Sequence of ETV5 (P41161 whole entry): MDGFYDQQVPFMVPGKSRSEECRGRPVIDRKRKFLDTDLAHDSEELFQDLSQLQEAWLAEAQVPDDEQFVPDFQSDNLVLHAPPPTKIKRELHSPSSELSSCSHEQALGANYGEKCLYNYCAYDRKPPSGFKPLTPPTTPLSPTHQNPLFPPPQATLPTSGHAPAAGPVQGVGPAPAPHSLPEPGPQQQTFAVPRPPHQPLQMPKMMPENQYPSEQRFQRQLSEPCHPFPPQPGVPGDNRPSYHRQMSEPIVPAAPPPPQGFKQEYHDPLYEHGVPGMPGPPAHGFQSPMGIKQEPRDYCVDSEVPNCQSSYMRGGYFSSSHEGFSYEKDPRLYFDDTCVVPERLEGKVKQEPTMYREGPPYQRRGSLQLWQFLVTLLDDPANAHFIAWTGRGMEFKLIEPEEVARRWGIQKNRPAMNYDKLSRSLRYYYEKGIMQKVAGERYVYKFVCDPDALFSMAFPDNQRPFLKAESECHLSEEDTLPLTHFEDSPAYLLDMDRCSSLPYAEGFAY
Sequence of ETV1 (P50549 whole entry): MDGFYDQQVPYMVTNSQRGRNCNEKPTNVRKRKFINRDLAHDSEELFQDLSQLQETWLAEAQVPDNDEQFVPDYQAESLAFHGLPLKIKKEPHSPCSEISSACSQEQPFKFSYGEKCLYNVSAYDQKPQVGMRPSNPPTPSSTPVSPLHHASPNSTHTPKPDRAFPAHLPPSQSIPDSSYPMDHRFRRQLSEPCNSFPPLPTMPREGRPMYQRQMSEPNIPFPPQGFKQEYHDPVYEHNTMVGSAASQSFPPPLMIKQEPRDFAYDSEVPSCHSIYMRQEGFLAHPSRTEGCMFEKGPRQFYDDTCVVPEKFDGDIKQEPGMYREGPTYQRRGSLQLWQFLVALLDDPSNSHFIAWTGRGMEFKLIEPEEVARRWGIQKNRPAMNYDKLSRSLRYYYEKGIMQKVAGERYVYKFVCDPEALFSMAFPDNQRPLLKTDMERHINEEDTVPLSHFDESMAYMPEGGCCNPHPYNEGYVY
Sequence of SPIB (Q01892 whole entry): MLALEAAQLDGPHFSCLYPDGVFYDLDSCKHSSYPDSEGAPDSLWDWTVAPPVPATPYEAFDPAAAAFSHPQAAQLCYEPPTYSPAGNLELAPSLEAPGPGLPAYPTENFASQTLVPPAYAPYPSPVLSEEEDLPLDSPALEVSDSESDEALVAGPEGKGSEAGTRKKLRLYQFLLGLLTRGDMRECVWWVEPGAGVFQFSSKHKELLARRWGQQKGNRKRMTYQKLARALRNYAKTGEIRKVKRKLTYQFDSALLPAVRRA
Sequence of HSF1 (Q00613 whole entry): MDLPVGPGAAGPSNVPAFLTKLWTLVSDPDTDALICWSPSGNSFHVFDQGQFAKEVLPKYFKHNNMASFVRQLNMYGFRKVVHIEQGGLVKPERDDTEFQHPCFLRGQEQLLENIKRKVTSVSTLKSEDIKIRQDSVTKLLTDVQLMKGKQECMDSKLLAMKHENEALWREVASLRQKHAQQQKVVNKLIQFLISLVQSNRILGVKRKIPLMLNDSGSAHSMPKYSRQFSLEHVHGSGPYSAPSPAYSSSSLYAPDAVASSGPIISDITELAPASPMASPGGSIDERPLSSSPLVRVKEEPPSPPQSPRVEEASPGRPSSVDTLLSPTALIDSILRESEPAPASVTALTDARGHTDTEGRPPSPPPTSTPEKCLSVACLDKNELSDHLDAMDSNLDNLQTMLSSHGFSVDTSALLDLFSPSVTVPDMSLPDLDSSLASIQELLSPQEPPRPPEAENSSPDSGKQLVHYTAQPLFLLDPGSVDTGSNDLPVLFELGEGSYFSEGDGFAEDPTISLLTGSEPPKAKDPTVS

Regarding CCGACG, the binding signal is 1.27 fold enrichment (6-mer frequency, TF over GST control) in the assay with FLI1; 1.15 fold enrichment (6-mer frequency, TF over GST control) with ELK1; 1.27 fold enrichment (6-mer frequency, TF over GST control) with GABPA; 1.2 fold enrichment (6-mer frequency, TF over GST control) with ERG; 1.28 fold enrichment (6-mer frequency, TF over GST control) with ELF1; 1.17 fold enrichment (6-mer frequency, TF over GST control) with EHF. Further, the binding signal was 1.22 fold enrichment (6-mer frequency, TF over GST control) with SPI1; 1.32 fold enrichment (6-mer frequency, TF over GST control) with SPIB; 1.2 fold enrichment (6-mer frequency, TF over GST control) with ELK3; 1.22 fold enrichment (6-mer frequency, TF over GST control) with FEV; 1.16 fold enrichment (6-mer frequency, TF over GST control) with ETV5; 1.02 fold enrichment (6-mer frequency, TF over GST control) in the assay with HSF1. In addition, the binding signal was 1.57 fold enrichment (6-mer frequency, TF over GST control) with SPIC; 1.29 fold enrichment (6-mer frequency, TF over GST control) with ELF4; 1.22 fold enrichment (6-mer frequency, TF over GST control) with ELK4; 1.31 fold enrichment (6-mer frequency, TF over GST control) with ETV2; 1.14 fold enrichment (6-mer frequency, TF over GST control) in the assay with ELF3; 1.2 fold enrichment (6-mer frequency, TF over GST control) with ETV1.
